# Data as given in paper PMC7862700, “An all-to-all approach to the identification of sequence-specific readers for epigenetic DNA modifications on cytosine”.
# Columns and labels:
# Assay in all cases: DAPPL (digital affinity profiling via proximity ligation, sequencing); 10 mM Tris-HCl pH 7.5, 50 mM NaCl, 1 mM DTT, 4% glycerol, room temperature, 30 min; GST-TFs on glutathione beads, 16-mer random dsDNA library, 0.1% formaldehyde crosslink after washing; high values mean tight binding
# Settings in all cases: protein: recombinant; tags: N-terminal GST; dsDNA, one strand shown
# ETV1 = ETV1 (Homo sapiens, UniProt P50549 1-477)
# Sequence of ETV1 (P50549 whole entry, the tested form may be a part): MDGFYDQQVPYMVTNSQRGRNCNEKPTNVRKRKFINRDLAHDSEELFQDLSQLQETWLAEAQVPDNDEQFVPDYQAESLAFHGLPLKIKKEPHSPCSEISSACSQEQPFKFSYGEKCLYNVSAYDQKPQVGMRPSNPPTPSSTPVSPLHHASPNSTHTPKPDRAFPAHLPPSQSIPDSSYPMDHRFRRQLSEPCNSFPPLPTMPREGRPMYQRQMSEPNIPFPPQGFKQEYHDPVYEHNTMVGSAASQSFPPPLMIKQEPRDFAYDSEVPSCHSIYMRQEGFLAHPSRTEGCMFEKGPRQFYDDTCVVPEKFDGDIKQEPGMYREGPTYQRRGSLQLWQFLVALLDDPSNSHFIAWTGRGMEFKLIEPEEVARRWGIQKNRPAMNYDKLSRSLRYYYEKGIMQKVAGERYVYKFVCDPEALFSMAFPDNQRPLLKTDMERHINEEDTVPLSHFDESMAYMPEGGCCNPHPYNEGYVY
# In short: (§1)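 A tag-only sample was pooled with DNA-barcoded human transcription factors that had been expressed in yeast as GST fusions and captured on glutathione beads. The pools were incubated for 30 min at room temperature with 200 nmole of a random double-stranded 16-mer DNA library in Tris/NaCl/DTT/glycerol buffer, then washed, crosslinked with 0.1% formaldehyde, proximity-ligated (BsaI/T4 ligase, 1 h, 37 °C), PCR-amplified and sequenced on an Illumina NextSeq500. Binding signal is each hexamer's read frequency for a factor divided by its frequency for the tag-only sample.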
# ERF = molecular target: T1, ERF (Homo sapiens, UniProt P50548 1-548)
# T1 sequence: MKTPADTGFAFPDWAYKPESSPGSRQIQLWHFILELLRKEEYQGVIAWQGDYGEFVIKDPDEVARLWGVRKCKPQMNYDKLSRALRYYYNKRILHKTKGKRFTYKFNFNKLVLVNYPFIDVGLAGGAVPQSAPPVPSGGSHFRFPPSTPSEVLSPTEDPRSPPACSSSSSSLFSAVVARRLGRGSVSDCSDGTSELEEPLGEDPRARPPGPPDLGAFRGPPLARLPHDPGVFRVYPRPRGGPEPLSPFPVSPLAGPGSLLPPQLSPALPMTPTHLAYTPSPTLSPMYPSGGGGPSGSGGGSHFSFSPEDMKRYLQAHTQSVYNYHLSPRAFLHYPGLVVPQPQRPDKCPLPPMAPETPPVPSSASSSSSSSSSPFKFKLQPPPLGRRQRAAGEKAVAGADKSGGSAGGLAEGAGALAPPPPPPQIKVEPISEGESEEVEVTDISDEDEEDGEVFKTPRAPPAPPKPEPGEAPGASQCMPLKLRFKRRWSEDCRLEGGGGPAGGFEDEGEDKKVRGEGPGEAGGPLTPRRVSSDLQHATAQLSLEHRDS
# In short: as §1
# ETV3L = molecular target: T2, ETV3L (Homo sapiens, UniProt Q6ZN32 1-361)
# T2 sequence: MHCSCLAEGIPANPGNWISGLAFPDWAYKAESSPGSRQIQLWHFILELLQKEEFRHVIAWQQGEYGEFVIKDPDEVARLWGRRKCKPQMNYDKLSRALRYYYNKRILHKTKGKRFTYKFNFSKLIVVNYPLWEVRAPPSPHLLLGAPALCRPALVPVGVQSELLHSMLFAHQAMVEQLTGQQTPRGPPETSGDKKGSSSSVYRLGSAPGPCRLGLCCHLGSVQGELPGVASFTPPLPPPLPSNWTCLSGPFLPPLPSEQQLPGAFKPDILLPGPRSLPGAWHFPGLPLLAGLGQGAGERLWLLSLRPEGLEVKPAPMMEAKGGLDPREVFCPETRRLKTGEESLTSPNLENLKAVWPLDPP
# In short: as §1
# ETS2 = molecular target: T3, ETS2 (Homo sapiens, UniProt P15036 1-469)
# T3 sequence: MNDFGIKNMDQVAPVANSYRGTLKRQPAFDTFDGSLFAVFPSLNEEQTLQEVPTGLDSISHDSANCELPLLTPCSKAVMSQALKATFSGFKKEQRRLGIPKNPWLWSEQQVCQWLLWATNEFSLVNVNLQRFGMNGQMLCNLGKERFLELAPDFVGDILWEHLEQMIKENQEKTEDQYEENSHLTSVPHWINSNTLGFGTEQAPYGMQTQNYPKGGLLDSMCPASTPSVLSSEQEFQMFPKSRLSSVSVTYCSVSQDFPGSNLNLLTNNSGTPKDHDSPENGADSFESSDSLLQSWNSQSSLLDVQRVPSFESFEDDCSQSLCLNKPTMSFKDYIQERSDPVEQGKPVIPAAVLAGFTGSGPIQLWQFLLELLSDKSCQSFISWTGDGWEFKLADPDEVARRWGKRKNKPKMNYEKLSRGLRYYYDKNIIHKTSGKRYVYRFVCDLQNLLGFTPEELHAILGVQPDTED
# In short: as §1
# SPDEF = molecular target: T4, SPDEF (Homo sapiens, UniProt O95238 1-335)
# T4 sequence: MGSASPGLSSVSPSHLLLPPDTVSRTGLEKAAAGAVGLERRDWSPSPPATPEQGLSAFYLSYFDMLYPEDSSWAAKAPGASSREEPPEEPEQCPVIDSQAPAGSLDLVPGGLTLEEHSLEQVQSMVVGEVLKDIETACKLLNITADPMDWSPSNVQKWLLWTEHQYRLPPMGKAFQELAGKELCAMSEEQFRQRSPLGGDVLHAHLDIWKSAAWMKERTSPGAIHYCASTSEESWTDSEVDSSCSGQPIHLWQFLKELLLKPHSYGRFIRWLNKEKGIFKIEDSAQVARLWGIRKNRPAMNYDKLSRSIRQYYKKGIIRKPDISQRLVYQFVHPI
# In short: as §1
# ETV7 = molecular target: T5, ETV7 (Homo sapiens, UniProt Q9Y603 1-341)
# T5 sequence: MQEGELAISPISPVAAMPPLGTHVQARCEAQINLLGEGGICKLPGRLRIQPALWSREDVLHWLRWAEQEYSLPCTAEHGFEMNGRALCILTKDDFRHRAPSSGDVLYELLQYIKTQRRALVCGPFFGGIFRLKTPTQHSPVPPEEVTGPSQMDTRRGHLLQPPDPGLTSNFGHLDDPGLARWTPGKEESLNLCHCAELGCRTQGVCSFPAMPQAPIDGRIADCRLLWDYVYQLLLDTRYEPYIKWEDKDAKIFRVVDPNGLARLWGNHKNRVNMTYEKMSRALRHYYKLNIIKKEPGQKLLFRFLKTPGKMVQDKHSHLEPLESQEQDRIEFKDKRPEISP
# In short: as §1
# ELF5 = molecular target: T6, ELF5 (Homo sapiens, UniProt Q9UKW6-2 1-255)
# T6 sequence: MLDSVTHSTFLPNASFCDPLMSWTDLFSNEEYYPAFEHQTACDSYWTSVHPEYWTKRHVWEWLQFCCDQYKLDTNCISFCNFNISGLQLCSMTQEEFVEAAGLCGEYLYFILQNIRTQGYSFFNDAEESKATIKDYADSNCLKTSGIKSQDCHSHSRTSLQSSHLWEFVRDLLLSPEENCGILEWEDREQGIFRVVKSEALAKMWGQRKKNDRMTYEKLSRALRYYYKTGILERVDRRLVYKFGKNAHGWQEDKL
# In short: as §1
# ETV3 = molecular target: T7, ETV3 (Homo sapiens, UniProt P41162-2 1-143)
# T7 sequence: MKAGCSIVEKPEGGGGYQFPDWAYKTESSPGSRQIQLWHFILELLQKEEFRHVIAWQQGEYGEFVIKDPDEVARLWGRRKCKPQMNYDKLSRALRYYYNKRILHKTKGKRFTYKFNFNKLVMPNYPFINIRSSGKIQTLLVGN
# In short: as §1
# ETV6 = ETV6 (Homo sapiens, UniProt P41212 1-452)
# Sequence of ETV6 (P41212 whole entry): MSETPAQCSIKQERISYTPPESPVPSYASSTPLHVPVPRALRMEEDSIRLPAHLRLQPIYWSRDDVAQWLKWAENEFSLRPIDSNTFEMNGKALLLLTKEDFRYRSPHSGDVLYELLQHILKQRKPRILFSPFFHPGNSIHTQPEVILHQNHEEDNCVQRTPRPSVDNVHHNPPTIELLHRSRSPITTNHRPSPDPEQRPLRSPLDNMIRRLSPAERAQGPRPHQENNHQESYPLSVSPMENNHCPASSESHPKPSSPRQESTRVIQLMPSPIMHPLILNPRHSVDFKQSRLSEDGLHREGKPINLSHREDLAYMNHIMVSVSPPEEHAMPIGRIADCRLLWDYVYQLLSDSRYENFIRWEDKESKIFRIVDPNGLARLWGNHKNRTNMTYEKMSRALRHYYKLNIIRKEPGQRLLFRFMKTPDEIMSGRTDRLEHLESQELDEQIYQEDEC
# In short: as §1
sequence,measurement,setting,value
TTGATC,binding signal,ETV1,"1.15 fold enrichment (6-mer frequency, TF over GST control)"
same,binding signal,ERF,"1.23 fold enrichment (6-mer frequency, TF over GST control)"
same,binding signal,ETV3L,"1.2 fold enrichment (6-mer frequency, TF over GST control)"
same,binding signal,ETS2,"1.1 fold enrichment (6-mer frequency, TF over GST control)"
same,binding signal,SPDEF,"1.24 fold enrichment (6-mer frequency, TF over GST control)"
same,binding signal,ETV7,"1.08 fold enrichment (6-mer frequency, TF over GST control)"
same,binding signal,ELF5,"1.21 fold enrichment (6-mer frequency, TF over GST control)"
same,binding signal,ETV3,"1.26 fold enrichment (6-mer frequency, TF over GST control)"
same,binding signal,ETV6,"1.09 fold enrichment (6-mer frequency, TF over GST control)"
